Laboratory results: paper PMC7819943, “Rice protein-binding microarrays: a tool to detect cis-acting elements near promoter regions in rice”
Whole data set: some 35,000 sequences, median “fluorescence intensity (a.u.)” near 10,000, cut for the highest 2% near 52,000. What follows is part of a selection rich in the highest values, with near analogues and random picks from the rest.

Each sequence was assayed against T1, OsWOX13 (Oryza sativa, UniProt Q5QMM3 1-267) (assay: protein-binding microarray (RPBM); PBS, 2% BSA, 51.3 ng/ul salmon testes DNA, 50 uM zinc acetate, 200 nM TF, 25 C, 1 h; high values mean tight binding). Conditions: protein: recombinant; tags: N-terminal polyhistidine and DsRed monomer fusion (pET32a); label: CyDye5-dUTP incorporated in the synthesized complementary strand; 3' TTTTT single-stranded linker to array surface; dsDNA, one strand shown.
T1 sequence: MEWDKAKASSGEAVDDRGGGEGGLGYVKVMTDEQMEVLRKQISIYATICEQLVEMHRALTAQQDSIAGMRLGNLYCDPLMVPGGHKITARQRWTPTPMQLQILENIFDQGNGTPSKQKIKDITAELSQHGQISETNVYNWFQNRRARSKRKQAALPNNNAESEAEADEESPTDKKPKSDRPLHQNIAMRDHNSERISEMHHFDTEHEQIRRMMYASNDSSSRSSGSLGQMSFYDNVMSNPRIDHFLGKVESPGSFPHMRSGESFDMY
Outline: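 A custom Agilent array was converted to double-stranded form by primer extension with Cy5-dUTP and blocked with 2% BSA. Protein at 200 nM in PBS with 2% BSA, salmon testes DNA and 50 µM zinc acetate was applied for 1 h at 25 °C, followed by washing. The proteins were polyhistidine–DsRed N-terminal fusions of transcription factors, expressed in E. coli BL21-CodonPlus and Ni–NTA-purified. The binding signal is per-feature fluorescence intensity (arbitrary units) from an Axon 4000B scanner.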

Which binding signal does the source give for “TCTGATGAACACATTGAGAAAGCAGATGAAGTTGCAGTGTCGGAGTCACCTAGTGCAG” here?
The binding signal was 5120 fluorescence intensity (a.u.).

“ATGGCTAATTATGGACTAATTAGACTCAAAAGATTCGTTTCGGAGTCACCTAGTGCAG” was tested. Which binding signal did it give?
Its binding signal is 19800 fluorescence intensity (a.u.).

How did the binding signal turn out when “CTAATTGATTAGTAAACTATTTATATAGGACTGTTGTTTTCGGAGTCACCTAGTGCAG” was run?
The binding signal was 58300 fluorescence intensity (a.u.).

“CACTAATTGATCAATTGCACAACAAATTGCTTGAATAACGCGGAGTCACCTAGTGCAG” was tested. Which binding signal did it give?
The binding signal was 59900 fluorescence intensity (a.u.).

“TTGCTTTAACTAGCTGCTTAATTATATGTTCTTTGTATTTCGGAGTCACCTAGTGCAG” was tested. Which binding signal did it give?
Its binding signal is 5230 fluorescence intensity (a.u.).

With “CACAATTCCTTCTAATTATTTGATAATCAAGTTTCTCCTTCGGAGTCACCTAGTGCAG” as the sequence, how does the binding signal read?
The binding signal was 9620 fluorescence intensity (a.u.).

For “TGTAATTTAATTTTGCCTCCACATTTCCTGACTTTGGCCACGGAGTCACCTAGTGCAG”, which binding signal is on record?
The binding signal was 45700 fluorescence intensity (a.u.).

With “TGGAAGTCAAGTCACTAATTGGAAGAAGATGGTGATAATGCGGAGTCACCTAGTGCAG” as the sequence, how does the binding signal read?
Its binding signal is 16600 fluorescence intensity (a.u.).

Which binding signal does the source give for “AGAAATATTCAATCAAGCTACTGCGCACATATATCTTTATCGGAGTCACCTAGTGCAG” here?
Its binding signal is 9630 fluorescence intensity (a.u.).

“GTAATTATAATAATGAGTTACTGATCGAGAGGAGGAGAGGCGGAGTCACCTAGTGCAG” was tested. Which binding signal did it give?
The binding signal was 7580 fluorescence intensity (a.u.).

“ATTTTGATTAAATGGTGATCAGCCAAAGCATTTGCCATCCCGGAGTCACCTAGTGCAG” was tested. Which binding signal did it give?
Its binding signal is 39300 fluorescence intensity (a.u.).

With “AGTGGTGATGGGCACAATGGTGATTAGAGTGGCGGAGATCCGGAGTCACCTAGTGCAG” as the sequence, how does the binding signal read?
Its binding signal is 7460 fluorescence intensity (a.u.).

Which binding signal does the source give for “ACAGTTCCTTTGTGCCAATCATTGAACCCGGGAATGCTGGCGGAGTCACCTAGTGCAG” here?
The binding signal was 4780 fluorescence intensity (a.u.).

For “CCTGACATCTCTCAATCGGACGGTGGATACCACCTCACCGCGGAGTCACCTAGTGCAG”, which binding signal is on record?
Its binding signal is 3620 fluorescence intensity (a.u.).

Which binding signal does the source give for “TTTAATTACTAATCAATTTCATACATTCATATAGTTTATTCGGAGTCACCTAGTGCAG” here?
The binding signal was 55600 fluorescence intensity (a.u.).

How did the binding signal turn out when “CGGATCCCATTCAATCATTCATTCATGTCGGATTGATGCCCGGAGTCACCTAGTGCAG” was run?
The binding signal was 11800 fluorescence intensity (a.u.).

For “AAATAAATTTGAACTAAAATGAAAATTTGAAGGTATAGCACGGAGTCACCTAGTGCAG”, which binding signal is on record?
The binding signal was 12600 fluorescence intensity (a.u.).

How did the binding signal turn out when “AGTTAATTAATTAGTCCATCCAAGGAAGGAGTATATGATTCGGAGTCACCTAGTGCAG” was run?
Its binding signal is 55800 fluorescence intensity (a.u.).

“AGGAGAAACAATTTGCAATCATCACATTGTTTAAAGAGATCGGAGTCACCTAGTGCAG” was tested. Which binding signal did it give?
The binding signal was 5330 fluorescence intensity (a.u.).

“TGGGAGATTGTATTAAACAGAGGAGAACGATGGCGAAAGGCGGAGTCACCTAGTGCAG” was tested. Which binding signal did it give?
Its binding signal is 6630 fluorescence intensity (a.u.).

Which binding signal does the source give for “CCAAAATAAACAACCAAAATTTCGCCGTGTAACTAACTCTCGGAGTCACCTAGTGCAG” here?
Its binding signal is 3300 fluorescence intensity (a.u.).

With “ATACTTGACAGGTTTTATGCATATAAGAAAATCTGTTTAACGGAGTCACCTAGTGCAG” as the sequence, how does the binding signal read?
Its binding signal is 7520 fluorescence intensity (a.u.).

With “CCAGATTGAGCTGTTGCGCACCACCATCCTGACCAGCTGCCGGAGTCACCTAGTGCAG” as the sequence, how does the binding signal read?
The binding signal was 17400 fluorescence intensity (a.u.).
